# Data published in PubChem BioAssay (NCATS).
# Inconclusive results are not listed. Activity calls are given as the source filed them. Calls follow the shape of the dose curve; as a rule, active = well fitted cell-killing curve with a large enough effect; inconclusive = small, poorly fitted or top-dose-only effect, or effect the other way; inactive = no such curve, though single readings can be large or run the other way. Starred links: 1 amine or outer side, 2 acyl side, 3 side chain; linkers in the order of their positions; H or OH if unused. Positions of bridges follow the written chain, without caps; N, C: chain ends. Non-standard residues stand in square brackets, D forms with d. Residues, ends and D or L forms follow the SMILES beside them. Chains are numbered I, II in the order given. *: point of attachment. Actinocin(9to1) = Cc1c2oc3c(C)ccc(C(=O)[*:1])c3nc-2c(C(=O)[*:2])c(N)c1=O; NMeV = CN[CH](C(=O)O)C(C)C; Nva = CCC[C@H](N)C(=O)O; Cbz = O=C(OCc1ccccc1)*; Sar = CNCC(=O)O
# Assay: qHTS of pediatric cancer cell lines to identify multiple opportunities for drug repurposing: Confirmatory screen for Rh30 cells (AID 1347126); also: nearly all actives have a fitted effect of over 55% in size
# Details: Rh30 rhabdomyosarcoma cell viability; series mostly up to 45.9 µM; activity change, negative = cytotoxic: at the top concentration
# Excerpt: Drug repurposing or repositioning has been offered as a strategy for drug development in oncology programs. This approach has special potential for childhood cancers and other rare or orphan diseases, where the expected return on new drug development has been a disincentive to pharmaceuticals.
# In this project we exploit the poly-pharmacology of drugs to discover new indications via phenotypic screening of a panel of 19 well-characterized cell lines derived from solid tumors seen in children and adolescents. The goal is to identify approved drugs with previously unrecognized anticancer properties that has the potential to reveal new mechanisms and biological processes involved in carcinogenesis or drug resistance. We employed a titration-based paradigm (quantitative high-throughput screening or qHTS), where all compounds were tested at multiple concentrations for their effect on cell viability. Concentration-response curves (CRCs) were derived directly from the primary screen, and both potency and efficacy values were used to identify compounds with robust bioactivity profiles. We screened the NIH Chemical Genomics Center (NCGC) Pharmaceutical Collection (NPC) and Mechanism Interrogation Plate (MIPE) small molecule collections of approved and investigational compounds against these cell lines; and measured metabolically active cells after 48 hours of compound treatment as a proxy for cell viability.
# Assay Submitter: Nathalia J. Martinez, National Center for Advancing Translational Sciences, National Institutes of Health, Rockville, MD, USA; email: natalia.martinez@nih.gov
# [1] Shen, M et al. Quantitative high-throughput phenotypic screening of pediatric cancer cell lines identifies multiple opportunities for drug repurposing. Oncotarget 2017 Dec 19;9(4):4758-4772. PMID 29435139.
# The cells were obtained from University of North Carolina (UNC), Pediatric Preclinical Testing Program (PPT), and Coriell Institute (CI).
# qHTS cell viability assay:
# Cells were assayed in growth media at a density of 500-1,000 cells/well. Five microliters of cells were dispensed into 1,536-well, white, solid-bottom, TC-treated plates (Greiner Bio One) using a multidrop dispenser and incubated at 37 degrees C, 5% CO2, under a humidified atmosphere for 5 hours. Twenty-three nanoliters of compounds and controls (neutral control DMSO or positive control bortezomib at final concentration of 2.3 µM) were subsequently transferred by Kalypsys pintool. For primary screens, the MIPE collection was tested at 11-point dilutions (final concentrations range from 0.78 nM to 46 µM) and the NPC collection at 8-point dilutions (final concentrations range from 0.59 nM to 46 µM). Compounds tested in follow-up screens were assayed at 11-point dilutions. Cells were incubated for 48 hours, followed by addition of 3 µL of CellTiter-Glo (Promega). After a 15 min incubation at room temperature, samples were analyzed for luminescence intensity using a ViewLux High-throughput CCD imager equipped with clear filters.
# % is scaled to controls: 0 for no effect and ±100 for the full control effect; potency is read from the fitted curve at half-maximal effect.
SMILES,Potency,"activity change, negative = cytotoxic"
CNC(=O)Nc1ccc(-c2nc(N3CC4CCC(C3)O4)c3cnn(C4CCC5(CC4)OCCO5)c3n2)cc1,0.329 µM (active),–
COc1ccc2c(c1OC)C(=O)OC2[C@H]1c2c(cc3c(c2OC)OCO3)CCN1C (stereo not given in full),–,-29.7% (inactive)
C[C@@H](Oc1ccc2[nH]nc(C=Cc3cnn(CCO)c3)c2c1)c1c(Cl)cncc1Cl,4.14 µM (active),–
CC(=O)[C@]1(O)Cc2c(O)c3c(c(O)c2[C@@H](O[C@H]2C[C@H](N)[C@@H](O)[C@H](C)O2)C1)C(=O)c1ccccc1C3=O,–,-23.6% (inactive)
C[N+](C)([O-])CCNc1ccc(NCC[N+](C)(C)[O-])c2c1C(=O)c1c(O)ccc(O)c1C2=O,–,-8.28% (inactive)
COC[C@H](NC(=O)c1cnc(C)s1)C(=O)N[C@@H](COC)C(=O)N[C@@H](Cc1ccccc1)C(=O)[C@@]1(C)CO1,0.737 µM (active),–
Oc1ccc(-c2ccc(-c3cc(Nc4cccc(CNC5CC5)c4)n[nH]3)cc2)c(O)c1,5.22 µM (active),–
COc1cc(OC)c(C=CS(=O)(=O)Cc2ccc(OC)c(NCC(=O)O)c2)c(OC)c1,–,-19.1% (inactive)
COc1cc2ncnc(Nc3cccc(Br)c3)c2cc1OC,9.27 µM (active),–
CCOc1cc2ncc(C#N)c(Nc3ccc(OCc4ccccn4)c(Cl)c3)c2cc1NC(=O)C=CCN(C)C,5.85 µM (active),–
Cc1ccc([N+](=O)[O-])cc1S(=O)(=O)N(C)N=Cc1cnc2ccc(Br)cn12,4.65 µM (active),–
O=C1NC(=O)C(=Cc2ccc3nccc(-c4ccncc4)c3c2)S1,6.57 µM (active),–
"Cc1c2oc3c(C)ccc(C(=O)NC4C(=O)NC(C(C)C)C(=O)N5CCCC5C(=O)N(C)CC(=O)N(C)C(C(C)C)C(=O)OC4C)c3nc-2c(C(=O)NC2C(=O)NC(C(C)C)C(=O)N3CCCC3C(=O)N(C)CC(=O)N(C)C(C(C)C)C(=O)OC2C)c(N)c1=O (stereo not given) (I: TVP[Sar][NMeV] / II: TVP[Sar][NMeV]; ester I:1-I:C, II:1-II:C; linker I:N-II:N via Actinocin(9to1); configuration not given here)",–,13.5% (inactive)
COc1cc2c(cc1OC)[C@@H]1C(=O)c3ccc4c(c3O[C@@H]1CO2)C=CC(C)(C)O4,1.85 µM (active),–
COc1ccc(S(=O)(=O)Nc2cccnc2Nc2ccc(O)cc2)cc1,–,-3.86% (inactive)
CC(C)C[C@H](NC(=O)[C@@H](NC(=O)c1cccc(-c2ccccc2)n1)[C@@H](C)O)B(O)O,3.29 µM (active),–
COc1cccc2c1C(=O)c1c(O)c3c(c(O)c1C2=O)C[C@@](O)(C(=O)CO)C[C@H]3O[C@H]1C[C@H](N)[C@H](O)[C@H](C)O1,1.17 µM (active),–
COc1cc([C@@H]2c3cc4c(cc3[C@@H](O[C@@H]3O[C@@H]5CO[C@@H](c6cccs6)O[C@@H]5[C@H](O)[C@@H]3O)[C@H]3COC(=O)[C@H]23)OCO4)cc(OC)c1O,1.31 µM (active),–
C=CCNC1=C2C[C@@H](C)C[C@H](OC)[C@@H](O)[C@@H](C)C=C(C)[C@H](OC(N)=O)[C@@H](OC)C=CC=C(C)C(=O)NC(=CC1=O)C2=O,4.14 µM (active),–
CC(=O)O[C@H]1C[C@@H]2CC[C@H]3[C@H]4C[C@H]([N+]5(C)CCCCC5)[C@@H](OC(C)=O)[C@@]4(C)CC[C@@H]3[C@@]2(C)C[C@H]1N1CCCCC1,8.27 µM (active),–

SMILES,Potency,"activity change, negative = cytotoxic"
O=C(NCc1ccccc1)[C@H](Cc1ccccc1)NC(=O)[C@@H]1O[C@@H]1C(=O)NCCc1ccc(O)cc1,–,-22.3% (inactive)
COC(=O)[C@@H]1[C@H]2C[C@@H]3c4[nH]c5ccccc5c4CCN3C[C@@H]2CC[C@@H]1O,–,12.8% (inactive)
CC(C(C)N1CC(=O)NC(=O)C1)N1CC(=O)NC(=O)C1 (stereo not given),–,-14.2% (inactive)
C[C@@]12C(=O)OC(=O)[C@@]1(C)C1CCC2O1,3.29 µM (active),–
COc1ccc(C[C@@H](C)[C@@H](C)Cc2ccc(OC)c(OC)c2)cc1OC,–,-8.93% (inactive)
C=C1C(=CC=C2CCC[C@]3(C)[C@@H]([C@H](C)CCCC(C)(C)O)CC[C@@H]23)C[C@@H](O)C[C@@H]1O,–,0.631% (inactive)
CO[C@@H]1[C@@H](O)[C@H](O)[C@@H](n2c3c(Cl)cccc3c3c4c(c5c6cccc(Cl)c6[nH]c5c32)C(=O)NC4=O)O[C@@H]1CO,–,4.3% (inactive)
Cc1cnc(Nc2ccc(CN3CCOCC3)cc2)nc1Nc1cccc(S(=O)(=O)NC(C)(C)C)c1,–,-24.1% (inactive)
Nc1nc2c(c(=O)[nH]1)N(C=O)[C@H](CNc1ccc(C(=O)N[C@@H](CCC(=O)O)C(=O)O)cc1)CN2,–,4.37% (inactive)
COc1cc([C@@H]2c3cc4c(cc3[C@H](O)[C@H]3COC(=O)[C@@H]23)OCO4)cc(OC)c1OC,–,11.8% (inactive)
CCC(C(=O)O)C1CCC(C)C(C(C)C(O)C(C)C(=O)C(CC)C2OC3(C=CC(O)[C@@]4(CC[C@](C)(C5CC[C@@](O)(CC)C(C)O5)O4)O3)C(C)CC2C)O1 (stereo not given in full),18.5 µM (active),–
CCc1cc(C(C)=NOCc2ccc(C3CCCCC3)c(C(F)(F)F)c2)ccc1CN1CC(C(=O)O)C1,–,1.58% (inactive)
Nc1ncn([C@@H]2O[C@H](CO)[C@@H](O)[C@@H]2O)c(=O)n1,18.5 µM (active),–
CC(C)(O)Cn1c(NC(=O)c2ccc(-c3cn[nH]c3)s2)nc2cc(CN3CCOCC3)ccc21,0.657 µM (active),–
CCN(CC)CCNC(=O)c1c(C)[nH]c(C=C2C(=O)Nc3ccc(F)cc32)c1C,12 µM (active),–
CCN(CC)Cc1ccc2cc(COC(=O)Nc3ccc(C(=O)NO)cc3)ccc2c1,–,2.66% (inactive)
COc1ccc(C=Cc2cc(OC)c(OC)c(OC)c2)cc1NC(=O)[C@H](N)CO,0.928 µM (active),–
CCC[C@@H](C=O)NC(=O)[C@H](CC(C)C)NC(=O)[C@H](CC(C)C)NC(=O)OCc1ccccc1 (Cbz-Leu-Leu-[Nva]-aldehyde),4.14 µM (active),–
O=C(C=Cc1ccc(CN(CCO)CCc2c[nH]c3ccccc23)cc1)NO,0.414 µM (active),–
C=CC(=O)N1CCc2ccc(-n3c(=O)ccc4cnc5ccc(-c6cnn(C)c6)cc5c43)cc21,5.22 µM (active),–
